The list is not random: actives were taken first. Their share in the collection is about 3.8%.
tim23-1 inh: growth inhibitors of tim23-1 mutant yeast, primary screen, luminescence, uHTS; S. cerevisiae tim23-1 growth, BacTiter-Glo luminescence, 24 h; 330,000 compounds, 1.3% hits; inhibition, % at 20 µM;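 active = growth inhibition of the mutant yeast at or above 50%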;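 note: temperature-sensitive mutant grown at 25 °C; plate controls were DMSO-treated mutant yeast for no effect and medium wells lacking yeast for full effect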
NALP3 yeast inh: NALP3 inflammasome inhibitors in reconstituted yeast, primary screen, luminescence, uHTS | Yeast reconstituted NLRP3/ASC/caspase-1, beta-gal luminescence, 24 h | inhibition, % at 10 µM | 330,000 compounds, 0.39% hits | AID 2825, 2010;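 active = inhibition of 50% or more; inactive = inhibition below 50%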;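 note: plate controls were induced DMSO wells for no effect and uninduced yeast grown without galactose for full effect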
TIM10 inh: growth inhibitors of isogenic TIM10 control yeast, primary screen, counter-screen for tim10-1 yeast inhibitor project, luminescence, uHTS | S. cerevisiae TIM10 strain growth, BacTiter-Glo luminescence, 24 h | inhibition, % at 10 µM | 330,000 compounds, 1.4% hits | AID 463195, 2010;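 active = inhibition of 40% or more at the single tested concentration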;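 note: wild-type TIM10 isogenic control strain grown at permissive 25 °C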
tim10-1 inh: growth inhibitors of tim10-1 mutant yeast, primary screen, luminescence, uHTS; S. cerevisiae tim10-1 ts strain growth, BacTiter-Glo, 24 h; inhibition, % at 20 µM; 330,000 compounds, 2.2% hits; AID 463190, 2010;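 active = inhibition of at least 40%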;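 note: mutant grown at 25 °C; 0% = DMSO wells with yeast and 100% = wells holding no yeast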
Yeast superoxide: reduction of superoxide in aged yeast, primary screen, HTS. S. cerevisiae aged cells, superoxide DHE fluorescence; stronger effect = lower value. 330,000 compounds, 0.18% hits. AID 2690, 2010. superoxide response (% of plate mean), % at 10 µM;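 active = superoxide response under a set limit, about three screen SD below normal, cut at about 65% in these data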;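 note: yeast aged for seven days with compound at 30 °C before DHE staining; 100% = average MFI of all compound-treated wells on the plate with controls excluded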
TIM10 conf: growth inhibitors of wild-type TIM10 yeast, confirmation, counter-screen for tim10-1 synthetic lethality project, single concentration, luminescence, S. cerevisiae; inhibition, % at 10 µM; 4,600 compounds, 63% hits; S. cerevisiae tim10 strain growth, BacTiter-Glo luminescence, 24 h; shares compounds with TIM10 inh;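 active = inhibition of yeast growth at or above a set limit in either of two replicates at 10 µM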;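 note: this counterscreen used the strain with wild-type TIM10; 0% = yeast with DMSO and 100% = medium wells lacking yeast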
* marks the source's active call; other numbers are inactive results.

How did Cc1cccc(NC(=O)NCC2CC2)c1 do in these assays?
Yeast superoxide: 98

How did CNc1nc(NN)nc(Nc2ccccc2)n1 do in these assays?
tim23-1 inh: -2; NALP3 yeast inh: 20; TIM10 inh: 96*; tim10-1 inh: 16; Yeast superoxide: 106; TIM10 conf: 6

How did O=S(=O)(c1ccc(F)c(F)c1)N1CCN(Cc2ccc3c(c2)OCO3)CC1 do in these assays?
tim23-1 inh: 16; NALP3 yeast inh: 26; TIM10 inh: 13; tim10-1 inh: 20; Yeast superoxide: 84

How did O=C(CCc1cn(Cc2ccc(F)cc2)c2ccccc12)N1CCOCC1 do in these assays?
tim23-1 inh: 22; NALP3 yeast inh: 12; TIM10 inh: 1; tim10-1 inh: 24; Yeast superoxide: 102

What do the screens show for `COc1ccc(C(=O)NCCS(=O)(=O)NC2CCCC2)cc1`?
tim23-1 inh: 6; NALP3 yeast inh: 23; TIM10 inh: 41*; tim10-1 inh: -2; Yeast superoxide: 91; TIM10 conf: 3

What do the screens show for `Cc1cc(NC(=O)CN2C(=O)NC(C)(c3ccc(Cl)cc3)C2=O)no1` (stereo unspecified)?
tim23-1 inh: 16; NALP3 yeast inh: 18; TIM10 inh: 5; tim10-1 inh: 3; Yeast superoxide: 95

How did COC(=O)CCCCCN1C(=O)/C(=C\c2ccncc2)SC1=S do in these assays?
tim23-1 inh: 43; NALP3 yeast inh: 7; TIM10 inh: 42*; tim10-1 inh: 13; Yeast superoxide: 97; TIM10 conf: 28*

What do the screens show for `O=C(Nc1ccc(-c2nc3ccc(NC(=O)c4cccs4)cc3[nH]2)cc1)c1cccs1`?
tim23-1 inh: -18; NALP3 yeast inh: -1; TIM10 inh: -26; tim10-1 inh: -32; Yeast superoxide: 98

Results for Cc1cccc(-n2c(-c3csc(C)c3C)n[nH]c2=S)c1 ?
tim23-1 inh: 28; NALP3 yeast inh: 27; TIM10 inh: 44*; tim10-1 inh: 39; Yeast superoxide: 104; TIM10 conf: -20

What do the screens show for `CCO/N=C1\C(=O)N(c2ccccc2)c2ccccc21`?
tim23-1 inh: 37; NALP3 yeast inh: 18; TIM10 inh: 1; tim10-1 inh: 14; Yeast superoxide: 101

Results for Cc1noc(C)c1COc1ccc(C(=O)NCc2ccccn2)cc1 ?
tim23-1 inh: 9; NALP3 yeast inh: 3; TIM10 inh: 2; tim10-1 inh: 10; Yeast superoxide: 101

How did COc1cccc(C(=O)NC2CC(C)(C)NC(C)(C)C2)c1OC do in these assays?
tim23-1 inh: 5; NALP3 yeast inh: 14; TIM10 inh: 61*; tim10-1 inh: -5; Yeast superoxide: 93; TIM10 conf: 12

Results for CCOc1ccccc1NC(=S)N1CCCc2ccccc21 ?
tim23-1 inh: 17; NALP3 yeast inh: 3; TIM10 inh: -29; tim10-1 inh: 14; Yeast superoxide: 110

How did Cc1nn(-c2ccc(Cl)cc2Cl)c(=O)c2ccccc12 do in these assays?
tim23-1 inh: 8; NALP3 yeast inh: 37; TIM10 inh: -3; tim10-1 inh: 20; Yeast superoxide: 92

Results for O=C(Nc1ccc2c(c1)ncn2-c1ccccc1)c1ccco1 ?
tim23-1 inh: 28; NALP3 yeast inh: 38; TIM10 inh: 51*; tim10-1 inh: 29; Yeast superoxide: 96; TIM10 conf: 50*

How did COc1ccc(-c2ccc(N)[n+](CCCC(=O)O)n2)cc1 do in these assays?
tim23-1 inh: -19; NALP3 yeast inh: 14; TIM10 inh: 5; tim10-1 inh: -17; Yeast superoxide: 94

What do the screens show for `CCCCc1ccc(-n2c(Cc3cccs3)n[nH]c2=S)cc1`?
tim23-1 inh: 47; NALP3 yeast inh: 19; TIM10 inh: 52*; tim10-1 inh: 37; Yeast superoxide: 78; TIM10 conf: 36*

What do the screens show for `CS(=O)(=O)Nc1ccc(C(=O)Nc2ccc3c(c2)OCO3)cc1`?
tim23-1 inh: -11; NALP3 yeast inh: 15; TIM10 inh: 4; tim10-1 inh: 4; Yeast superoxide: 99

Results for O=C(Nc1ccc2nc(-c3cccs3)[nH]c2c1)c1cccs1 ?
tim23-1 inh: 36; NALP3 yeast inh: -6; TIM10 inh: 52*; tim10-1 inh: 9; Yeast superoxide: 91; TIM10 conf: 33*

What do the screens show for `Cc1c(C(=O)N/N=C/c2cccs2)nnn1-c1nonc1N`?
tim23-1 inh: -2; NALP3 yeast inh: -2; TIM10 inh: 16; tim10-1 inh: -14; Yeast superoxide: 110

What do the screens show for `Cn1c(SCc2ccc3c(c2)OCO3)nnc1-c1ccccc1`?
tim23-1 inh: 30; NALP3 yeast inh: 24; TIM10 inh: 97*; tim10-1 inh: -3; Yeast superoxide: 96; TIM10 conf: 11

What do the screens show for `CC1CCc2c(sc(NC(=O)CSc3ncn[nH]3)c2C#N)C1` (stereo unspecified)?
tim23-1 inh: 12; NALP3 yeast inh: 12; TIM10 inh: -3; tim10-1 inh: -2; Yeast superoxide: 113

What do the screens show for `CCc1ccc(N(C(=O)c2ccco2)C(C(=O)NC2CCCC2)c2ccco2)cc1` (stereo unspecified)?
tim23-1 inh: 23; NALP3 yeast inh: -1; TIM10 inh: 42*; tim10-1 inh: 27; Yeast superoxide: 100; TIM10 conf: -27

How did Cc1ccc(C(=O)/C=C/NNC(=O)c2ccccc2O)cc1 do in these assays?
tim23-1 inh: 15; NALP3 yeast inh: 15; TIM10 inh: 0; tim10-1 inh: 5; Yeast superoxide: 100

How did CC(Oc1ccc2c(=O)c(-c3ccc(Cl)cc3)c(C(F)(F)F)oc2c1)C(=O)O (stereo unspecified) do in these assays?
tim23-1 inh: 13; NALP3 yeast inh: -9; TIM10 inh: 9; tim10-1 inh: 5; Yeast superoxide: 109

What do the screens show for `O=S(=O)(c1ccc2c(c1)OCCO2)N1CCN(Cc2ccccc2)CC1`?
tim23-1 inh: 49; NALP3 yeast inh: 17; TIM10 inh: 43*; tim10-1 inh: 26; Yeast superoxide: 100; TIM10 conf: 30

How did Cc1ccc2nc(/C(C#N)=C\c3ccc([N+](=O)[O-])o3)[nH]c2c1 do in these assays?
tim23-1 inh: 29; NALP3 yeast inh: -15; TIM10 inh: 84*; tim10-1 inh: 17; Yeast superoxide: 153; TIM10 conf: 95*
